# In PubChem BioAssay AID686971 (National Center for Advancing Translational Sciences (NCATS), 2013):
# The campaign covered roughly 360,000 compounds. About 7,500 (2.1%) were called active. Roughly 8% stayed inconclusive and do not appear here. This is one part of a sample in which actives are shown more often than they occur. Calls follow the shape of the dose curve; as a rule, active = well fitted cell-killing curve with a large enough effect; inconclusive = small, poorly fitted or top-dose-only effect, or effect the other way, or another doubt; inactive = no such curve, though single readings can be large or run the other way.
# Test: qHTS for induction of synthetic lethality in tumor cells producing 2HG: qHTS for the HT-1080-IDH1KD cell line;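 as to activity, negative = toxicity: 0% = DMSO wells and -100% = cell-free medium wells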
# Conditions: HT-1080 IDH1 knockdown viability, ATP luminescence, 48 h; series mostly up to 46.1 µM; activity, negative = toxicity: at the top concentration
# Method in brief: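 Using the IDH1-knockdown HT-1080 line run in the same batch and compound series as the NT line, viability after 48 h at 37 °C was determined by CellTiter-Glo luminescence and expressed as % activity.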
# Potency is read from the fitted curve at half-maximal effect.
SMILES,"activity, negative = toxicity",Potency
COC(=O)Cc1ccc(OC2(C)CCN(Cc3ccc4c(c3)OCCO4)C2)cc1 (stereo not given),0% (inactive),
CC(OC(=O)c1cccnc1Cl)C(=O)NC1CCCCC1 (stereo not given),-0.365% (inactive),
Cn1cc([N+](=O)[O-])c(C(=O)Nc2ccc3c(c2)OCCO3)n1,,11.2 µM (active)
O=C(N[C@H]1CC[C@H](CC(=O)N2CCCCC2)O[C@@H]1CO)c1cccc(F)c1,26% (inactive),
CCc1nc(C)ccc1OCC(=O)N(CC)CC,5.18% (inactive),
COc1cccc(-c2nc3nc(C)cc(C)n3c2NC2CCCCC2)c1,7.4% (inactive),
CC(=O)Nc1cccc(-c2cc3nc(NCc4cccnc4)n(C)c(=O)c3s2)c1,1.49% (inactive),
CC(=O)NCC(=O)NC1CCCc2c1cnn2-c1ccccc1F (stereo not given),4.51% (inactive),
COc1ccc(CCNC(=O)Nc2ccc3c(c2)c(=O)n(C)n3C)cc1OC,3.98% (inactive),
Cc1ccc(N(Cc2cc(=O)[nH]c3ccccc23)C(=O)CCl)cc1,,20.6 µM (active)
C[C@H]1CN([C@@H](C)CO)C(=O)CCCn2nncc2CO[C@@H]1CN(C)S(=O)(=O)c1cccc(C#N)c1,4.1% (inactive),
Cc1ccc(C(=O)N/C(=C/c2ccc(-c3cccc([N+](=O)[O-])c3)o2)C(=O)NCCCN(C)C)cc1,,14.6 µM (active)
O=C(CSc1ccccc1)Nc1ccc(C(=O)Nc2cccc(O)c2)cc1,-1.42% (inactive),
Cc1ccc(Cn2c(C)c(C(=O)NCc3ccccc3C(F)(F)F)sc2=O)cc1,5.39% (inactive),
COc1ccc(C2=NN(c3nc4ccccc4s3)C(=O)C2)cc1,-24.9% (inactive),
O=C(COC(=O)c1cncc(Br)c1)Nc1ccc(S(=O)(=O)N2CCOCC2)cc1,-1.98% (inactive),
CCC(C(=O)OCC(=O)Nc1c(Cl)cc(Cl)cc1Cl)c1ccccc1 (stereo not given),-0.177% (inactive),
CCc1oc(-c2ccc(OC)cc2)c(C(=O)OCCCCCO)c1C(C)OCCO (stereo not given),-13.9% (inactive),
CN(C)CCCN(C(=O)c1ccc(S(=O)(=O)N2CCCCCC2)cc1)c1nc2ccc(Br)cc2s1,,16.4 µM (active)
Cc1cccc(OCC(=O)NCCNC(=O)c2cccnc2)c1,-4.95% (inactive),
CCOC(=O)C1(C)CCCN(C(=O)c2ccc(N(C)C)cc2)C1 (stereo not given),8.71% (inactive),
COC(=O)c1ccc(CN2C(=O)C(Cc3ccccc3)ON=C2c2ncccc2C)o1 (stereo not given),17.4% (inactive),
O=C(Oc1ccc([N+](=O)[O-])cc1)c1ccc2ccccc2n1,-24% (inactive),
Cn1c(Cc2cccc3ccccc23)nnc1SCC(=O)N1CCN(c2cccc(Cl)c2)CC1,,20.6 µM (active)
O=C(NCc1cccnc1)c1ccc2nc([C@@H]3O[C@H](CO)[C@H](O)[C@H](O)[C@H]3O)[nH]c2c1,15.5% (inactive),

SMILES,"activity, negative = toxicity",Potency
Cc1ccc(S(=O)(=O)NC2CCCCCC2)cc1,6.42% (inactive),
CC(C)C[C@@H]1COc2cc(N3CCC[C@@H]3CO)ccc2S(=O)(=O)N1,1.26% (inactive),
CCc1nc2c(OCC(N)=O)cccn2c1N(C)C(=O)c1ccc(OC)cc1,3.04% (inactive),
CC1=C(C(=O)N2CCOCC2)CC(CC(=O)NCC2CCCCC2)C(=O)N1Cc1ccc(F)cc1 (stereo not given),-8.15% (inactive),
C=C1C(=O)OC2C1CCC(C)=CCCC1(C)OC21 (stereo not given),,11.6 µM (active)
CCn1c(/C=C/c2ccc([N+](=O)[O-])o2)nc2ccccc2c1=O,,2.59 µM (active)
CCc1nc2c(OCc3ccc(C(=O)OC)cc3)cccn2c1N(C)C(=O)C(C)C,-1.16% (inactive),
CCN(CC)C(=O)C1=C(C)N(Cc2ccc(F)cc2)C(=O)C(CC(=O)NC2CCCC2)C1 (stereo not given),-4.13% (inactive),
CNS(=O)(=O)c1ccc2c(c1)[nH]c(=S)n2C,-8.8% (inactive),
O=C(CN1CCCCCC1)N1c2ccccc2Sc2ccc(C(F)(F)F)cc21,,11.2 µM (active)
CCOc1ccc(S(=O)(=O)NCCC(=O)NNC(=O)c2ccc(F)cc2)cc1,2.21% (inactive),
Cc1ccc(C(=O)Nc2nc3ccc(Cl)cc3s2)o1,-6.86% (inactive),
CCN(CC)CCn1cnc2c1c(=O)[nH]c(=O)n2Cc1ccccc1,1.96% (inactive),
Cc1ccccc1-c1ccc2c(c1)O[C@@H](CN(C)Cc1ccc(C(=O)O)cc1)[C@@H](C)CN([C@H](C)CO)S2(=O)=O,-7.84% (inactive),
CCOC(=O)C1CCCN(C(=O)c2ccc(C)c(F)c2)CC1 (stereo not given),1.99% (inactive),
O=C(COc1ccc(S(=O)(=O)N2CCCC2)cc1[N+](=O)[O-])N1CCCCC1,2.99% (inactive),
C[C@H]1CN([C@@H](C)CO)C(=O)CCCn2cc(nn2)CO[C@@H]1CN(C)S(=O)(=O)c1ccc(-c2ccccc2)cc1,3.42% (inactive),
COc1cccc(/C=N/Nc2ccc(S(=O)(=O)Nc3ccccc3C(=O)O)cc2[N+](=O)[O-])c1O,9.03% (inactive),
Cc1cc(Br)cn2c(Cc3ccsc3)c(-c3ccc(C#N)cc3)nc12,-12.2% (inactive),
CCOC(=O)c1c(NC(=S)SC)sc(C(=O)N2CCc3ccccc3C2)c1C,-7.65% (inactive),
CN(C)CCNC(=O)c1ccc(Cl)c2cc3ccccc3nc12,,10.3 µM (active)
O=C(Cc1ccc(Br)cc1)NCCc1ccccc1,-2.12% (inactive),
COc1ccc(/C=C/C(=O)Nc2ccc(C34CC5CC(CC(O)(C5)C3)C4)cc2)cc1OC,,2.59 µM (active)
CCC1(CC)Cc2ccccc2-c2nc(CCl)[nH]c(=O)c21,-20.6% (inactive),
COc1ccc(CNC(=O)/C(C#N)=C/c2cccc(OC)c2OC)cc1,,25.9 µM (active)
